Compound activity (PubChem)
MITF TRPM1 HTS = activators of MITF-driven TRPM1 promoter activity in SK-MEL-5 cells. SK-MEL-5 TRPM1-promoter luciferase, 24 h; % of positive control, neutral wells = 0. activation, % at 12.5 µM. actives 0.75% (n = 300,000). AID 588334;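 active = mean activation of at least 80% with every replicate also reaching 80%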;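 note: 0% = neutral control wells and 100% = parthenolide positive control wells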
AF4-AF9 inh = blocks AF4 peptide binding to human AF9; P42568; AlphaScreen, biotin-AF4 peptide binding to FLAG-AF9; inhibition, % at 10 µM; actives 0.47% (n = 350,000);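 active = every replicate reaching a set inhibition limit, whatever the replicate mean, cut at about 25% in these data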;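 note: 0% = plate neutral control median and 100% = total signal loss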
Target sequence (P42568 whole entry, looked up): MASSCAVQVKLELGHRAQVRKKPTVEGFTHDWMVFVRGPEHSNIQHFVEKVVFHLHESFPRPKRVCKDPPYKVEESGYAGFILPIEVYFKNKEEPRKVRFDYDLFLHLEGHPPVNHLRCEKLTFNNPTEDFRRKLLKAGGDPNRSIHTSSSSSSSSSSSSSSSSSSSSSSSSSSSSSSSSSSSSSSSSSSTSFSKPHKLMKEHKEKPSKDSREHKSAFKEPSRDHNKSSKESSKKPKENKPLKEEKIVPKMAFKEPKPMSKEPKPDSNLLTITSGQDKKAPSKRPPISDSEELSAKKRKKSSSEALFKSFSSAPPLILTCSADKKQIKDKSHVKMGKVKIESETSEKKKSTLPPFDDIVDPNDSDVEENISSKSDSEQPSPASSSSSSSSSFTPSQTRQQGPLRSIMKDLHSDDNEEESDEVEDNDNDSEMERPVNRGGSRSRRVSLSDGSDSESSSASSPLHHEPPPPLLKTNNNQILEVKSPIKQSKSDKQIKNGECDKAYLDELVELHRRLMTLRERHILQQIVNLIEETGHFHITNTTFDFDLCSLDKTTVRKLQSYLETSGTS
esBAF inh = blocks esBAF chromatin remodeling in mouse ES cells; Bmi1-luciferase knock-in reporter, 24 h; 100% = twice the neutral-well signal; reporter increase, % at 12.5 µM; actives 2% (n = 350,000); in the data active = activation above about 40%;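 note: 0% = median of the plate's neutral control wells and 100% = double that signal; a rise in the Bmi1 reporter signal indicates esBAF inhibition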
Wnt bcat act = activates Wnt/beta-catenin signaling in a reporter cell assay; activator, plate reader; activation, % at 9.35 µM; actives 1.2% (n = 300,000); AID 743398; in the data active = activation above about 30%, passing the limit was not always enough;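 note: 0% = neutral control wells and 100% = positive control wells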
FGF22 binding-1 = FGF22 (human) thermal shift binding | recombinant FGF22 thermal shift, SYPRO orange fluorescence; percent of sucrose octasulfate shift, DMSO zero | activity (Tm shift, normalised), % at 9.99 µM | Q9HCT0 | actives 1.5% (n = 340,000);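 active = mean Tm shift, scaled 0 neutral to 100 positive control, at about 1.3% or above, every replicate too, limit read from the data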
Target sequence (Q9HCT0 whole entry, looked up): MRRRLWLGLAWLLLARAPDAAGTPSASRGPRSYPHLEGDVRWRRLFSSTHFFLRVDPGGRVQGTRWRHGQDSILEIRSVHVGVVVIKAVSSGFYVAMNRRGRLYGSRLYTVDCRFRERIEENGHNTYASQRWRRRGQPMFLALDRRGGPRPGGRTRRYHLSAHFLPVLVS
SMARCA2 activ = increases SMARCA2 function in MMTV reporter cells; MG213 cells, MMTV-luciferase reporter, dexamethasone, overnight; activation, % at 9.1 µM; actives 1% (n = 370,000); AID 652017; in the data active = activation above about 7.8%;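 note: 0% = vehicle wells and 100% = reference activator wells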
esBAF Ring1 qPCR = esBAF inhibition confirmed by Ring1 de-repression; mouse ESC E14, Ring1 mRNA RT-qPCR fold change; fold change at 33 µM; AID 743176; shares compounds with esBAF inh; 550 tested, under 10 active;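 active = Ring1 gene expression raised more than 2-fold over untreated cells in both replicates at either tested dose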;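 note: Ring1 transcript normalised to actin housekeeping signal by TaqMan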
esBAF Fgf4 qPCR = esBAF inhibition confirmed by Fgf4 repression. shares compounds with esBAF inh. mouse ESC E14, Fgf4 mRNA qPCR fold change; hits give low values. Fgf4 expression fold change at 33 µM. actives 4% (n = 550);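 active = Fgf4 expression under 0.8 fold of control in both repeat measurements at one or both tested doses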;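 note: Fgf4 transcript normalised to actin in duplex TaqMan qPCR; cells exposed to compound for 24 h before lysis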
Bmi1 derepress = de-represses Bmi1 in mouse ESCs, confirming esBAF inhibition | fold change at 33 µM | shares compounds with esBAF inh | mouse ESE14 ES cells, Bmi1 mRNA qPCR fold; hits give high values | 550 tested, under 10 active;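 active = Bmi1 expression fold change above 6 at either tested concentration, seen in replicate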;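 note: higher fold means more Bmi1 de-repression and stronger esBAF inhibition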
A549 tox SP = A549 cell cytotoxicity | plate reader | cell viability change % (negative = cytotoxic), % at 25 µM, hits read low | 550 tested, under 10 active | shares compounds with esBAF inh | AID 743188; call rule not given here
HepG2 tox SP = kills or reduces viability of HepG2 cells. shares compounds with esBAF inh. HepG2 cytotoxicity, plate reader; hits give low values. actives 4% (n = 550). activity change, negative = inhibition, % at 25 µM; in the data active = activity change below about -50%
HEK293 cytotox SP = kills or reduces viability of HEK293 cells. shares compounds with esBAF inh. activity change, negative = inhibition, % at 25 µM, hits read low. actives 3% (n = 550). HEK293 cytotoxicity, plate reader; in the data active = activity change below about -38%, passing the limit was not always enough
FGF22 binding-2 = binds human FGF22 shifting its melting temperature; shares compounds with FGF22 binding-1; recombinant FGF22 thermal shift, SYPRO orange fluorescence; thermal shift activity, °C (ΔTm) at 38 µM; actives 2% (n = 1,000); AID 720646;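 active = fitted rise in melting shift crosses a set limit at or below the top valid dose tested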
FGF22 TSA = binders of human FGF22 by thermal shift; 50 tested, under 10 active; shares compounds with FGF22 binding-1; AID 743017; Thermal shift assay, SYPRO orange, melting temperature shift; Tm shift (activity), % at 38 µM;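 active = compounds whose fitted dose curve of melting temperature shift rises past a set threshold within the tested doses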
TSA no protein = compound-only SYPRO artifact for FGF22 binders; AC50, µM (doses to about 38 µM); compound-only SYPRO orange thermal shift counter-screen, no protein; AID 743019; actives 2% (n = 1,000); shares compounds with FGF22 binding-1;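 active = rising signal whose fitted curve reaches the 0.54 level within the top valid dose, showing a melting point, actives reach about 13 µM in these data; inactive = the rest, including activity in the opposite direction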; note: value is where the raw curve crosses a fixed level and not half-maximal
SMARCA2 conf = confirmation of SMARCA2 (BRM) function activators; shares compounds with SMARCA2 activ; MG213 cells, MMTV-luciferase with dexamethasone, luminescence, overnight; MG213 cells expressing E1A, Rb sequestered; DMSO wells 0%, reference activator 100%; activation, % at 9.1 µM; actives 30% (n = 3,500);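 active = activation above its plate's cutoff, the mean activation of tested wells plus 3 SD, cut at about 7.9% in these data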
VP16 Luc act = counter-screen for SMARCA2 activators: GAL4-VP16 luciferase reporter activation. HEK293 GAL4-VP16 pG5luc reporter, luciferase luminescence; scaled: DMSO wells 0%, SAHA wells 100%. shares compounds with SMARCA2 activ. activation, % at 9.1 µM. actives 41% (n = 3,500). AID 686939;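 active = activation above the solvent-only control well mean plus 3 SD, averaged across control plates, cut at about 5.2% in these data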
Active calls of the source: *; i = inactive; ? = inconclusive; nt = no result shown; [ ] = dose if it differs, or a comment. An excerpt weighted towards active compounds, which were near 4.3% of everything screened.

SMILES	MITF TRPM1 HTS	AF4-AF9 inh	esBAF inh	Wnt bcat act	FGF22 binding-1	SMARCA2 activ	esBAF Ring1 qPCR	esBAF Fgf4 qPCR	Bmi1 derepress	A549 tox SP	HepG2 tox SP	HEK293 cytotox SP	SMARCA2 conf	VP16 Luc act	others
C(=NOCc1ccccc1)c1cccnc1	52	2	58*	28	0	1	1.2	0.97	1.5	-8	-7	12	nt	nt
COCCn1c(SCC(=O)Nc2ccccc2OC)nnc1-c1ccco1	-20	1	0	0	42	-3	nt	nt	nt	nt	nt	nt	nt	nt
O=C(COC(=O)c1ccc(Br)o1)NCc1ccc(Cl)cc1	-4	-1	-10	0	0	-1	nt	nt	nt	nt	nt	nt	nt	nt
COc1ccc(CN(C)C[C@H]2OCCCC[C@@H](C)Oc3ccc(NS(=O)(=O)c4c(C)noc4C)cc3C(=O)N([C@@H](C)CO)C[C@@H]2C)cc1	nt	nt	0	nt	0	nt	nt	nt	nt	nt	nt	nt	nt	nt
COc1ccc(Nc2nc(C)c(C(C)=O)s2)cc1	nt	-5	82*	5	0	8.2*	1.2	0.88	1.4	-5	-8	0	2	10*
CCCCCn1c(SCC(=O)OCC)nc2cc(C(=O)N3CCC(C(N)=O)CC3)ccc2c1=O	-5	nt	-1	-6	nt	0	nt	nt	nt	nt	nt	nt	nt	nt
COc1ccc(S(=O)(=O)Nc2cccc3c2O[C@@H](CN(C)Cc2ccncc2)[C@H](C)CN([C@@H](C)CO)C3=O)cc1	nt	-1	-2	nt	0	nt	nt	nt	nt	nt	nt	nt	nt	nt
COc1ccccc1C(=O)NCC(=O)Nc1ccc2c(c1)CCC2	?	-1	73*	23	0	1	0.86	0.97	1.3	-1	-8	0	nt	nt
Cc1ccnc(NC(=O)CCCc2ccccc2)c1	45	1	65*	nt	0	1	1.1	0.98	1.5	1	-1	1	nt	nt
COc1ccc(C#Cc2cnc3c(c2)C(=O)N([C@@H](C)CO)C[C@@H](C)[C@@H](CN(C)C(=O)CN(C)C)O3)cc1	nt	10	6	nt	0	nt	nt	nt	nt	nt	nt	nt	nt	nt
Cc1ccc(S(=O)(=O)Nc2ccc3c(c2)C(=O)N([C@H](C)CO)C[C@H](C)[C@@H](CN(C)C(=O)Nc2ccc(F)cc2)OCCCC[C@H](C)O3)cc1	nt	1	-1	nt	0	nt	nt	nt	nt	nt	nt	nt	nt	nt
Cc1ccccc1-c1ccc2c(c1)O[C@H](CN(C)CC1CC1)[C@H](C)CN([C@H](C)CO)S2(=O)=O	nt	9	-6	nt	1.5*	nt	nt	nt	nt	nt	nt	nt	nt	nt	FGF22 binding-2=0.14;TSA no protein=i
O=C(Nc1ccc(F)cc1)N[C@@H]1CC[C@H](CCn2cc(-c3ccc(F)cc3)nn2)O[C@H]1CO	nt	-17	-3	nt	2.4*	nt	nt	nt	nt	nt	nt	nt	nt	nt	FGF22 binding-2=-0.2[42 µM];TSA no protein=i
C[C@@H]1CCCCO[C@@H](CN(C)C(=O)c2ccccc2)[C@H](C)CN([C@H](C)CO)C(=O)c2cc(NC(=O)NC3CCCCC3)ccc2O1	nt	4	6	nt	0	nt	nt	nt	nt	nt	nt	nt	nt	nt
COc1ccc(NC(=O)N(C)C[C@H]2Oc3ccc(NS(=O)(=O)c4ccccc4)cc3C(=O)N([C@H](C)CO)C[C@H]2C)cc1	nt	-2	0	nt	0	nt	nt	nt	nt	nt	nt	nt	nt	nt
C[C@H](CO)N1C[C@H](C)[C@H](CN(C)C(=O)Nc2ccc(F)cc2)Oc2ncc(-c3cccnc3)cc2C1=O	nt	-1	-4	nt	0	nt	nt	nt	nt	nt	nt	nt	nt	nt
Cc1ccc2c(CN(C)Cc3ccccc3)cc(=O)oc2c1	nt	-2	88*	13	0	11*	1.1	0.95	1.5	-12	-6	-22	12*	11*
Cc1cc(NC(=O)Nc2ccc3c(ccn3C)c2)sn1	106*	4	81*	25	2.8*	6	1.5	0.94	1.5	-2	1	-11	nt	nt	FGF22 binding-2=0.14;FGF22 TSA=0;TSA no protein=i
COc1ccc(OC)c(CCNC(=O)c2ccc(CS(=O)Cc3cccc(Cl)c3)o2)c1 (stereo not drawn)	-7	3	5	-1	0	-3	nt	nt	nt	nt	nt	nt	nt	nt
COc1ccc(C(=O)N=c2sc3ccccc3n2C)cc1OC	79	0	73*	43*	1.6*	4	1.1	0.84	2.3	-6	0	7	nt	nt	FGF22 binding-2=0.2;TSA no protein=i
c1ccc2nc3c(ccc4ccccc43)cc2c1	28	15	70*	2	0	15*	0.92	1	1.1	-12	31	-17	5	7.7*
CC(=O)Nc1cccc(C(=O)N2CCC(n3nccc3NC(=O)CC(C)C)CC2)c1	2	-3	nt	3	1.5*	0	nt	nt	nt	nt	nt	nt	nt	nt	FGF22 binding-2=0.01;TSA no protein=i
COc1ccc(-c2cc(C(=O)Nc3ccc(NC(C)=O)cc3)[nH]n2)c(C)c1	nt	-6	61*	-2	0	9.6*	1.2	1	1.5	-12	1	-11	3	2
O=C(C[C@H]1C=C[C@H](NC(=O)C2CCC2)[C@@H](CO)O1)NCCCN1CCOCC1	nt	0	0	nt	0	nt	nt	nt	nt	nt	nt	nt	nt	nt
COc1c(C(=O)NNC(=O)c2ccccc2)csc1Br	59	6	56*	39*	0	16*	1.2	0.9	1.7	5	-38	2	3	7.0*
COc1ccc(NC(=O)c2cc(F)cc(F)c2)cc1Cl	nt	nt	58*	56*	nt	9.0*	1.4	1.1	1.5	-7	-11	0	1	3
